Compound activity as filed in PubChem BioAssay.
Most compounds without a hit are left out; they make up all but 4.8% or so of the library.
ssDAF12 agonist = activators of S. stercoralis DAF-12 nuclear receptor; HEK293 ssDAF-12/GRIP1 lit1-tk-luc reporter, luminescence; % of 3 µM dafachronic acid response; activation, % at 6.8 µM; 370,000 compounds, 1% hits; AID 652126;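 active means activation above the mean over all tested compounds plus 3 SD, cut at about 0.9% in these data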
DAX1 inh-1 = DAX1 (NR0B1) inhibition, primary screen. HEK293T StAR-luciferase reporter, SF-1/DAX-1 repression relief. 370,000 compounds, 1.1% hits. inhibition, % at 6.8 µM. AID 652010;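 active means inhibition above the mean over all tested compounds plus 3 SD, cut at about 3.6% in these data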;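 further: higher inhibition means more luminescence from relief of DAX-1 repression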
SMARCA2 act = activators of SMARCA2 function. 370,000 compounds, 1% hits. MG213 cells, MMTV-luciferase reporter, dexamethasone, overnight. AID 652017. activation, % at 9.1 µM; in the data active means activation above about 7.8%
hgDAF12 agonist = activates the H. glycines DAF-12 receptor ligand-binding domain | HEK293 GAL4-hgDAF12 UAS-luciferase reporter, agonist luminescence; normalized to butyrate control | activation, % at 6.8 µM | 370,000 compounds, 1.8% hits | AID 687014;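 active means activation above a cutoff set at the mean of all screened compounds plus 3 SD, cut at about 10% in these data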
hcDAF12 agonist = H. contortus DAF-12 activation, primary screen; HEK293 hcDAF-12 lit1-tk-luc reporter, luminescence; 0% DMSO, 100% Δ7-dafachronic acid; activation, % at 6.8 µM; 370,000 compounds, 1.4% hits;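 active means activation above the mean of all tested compounds plus 3 SD, cut at about 5.5% in these data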
DAX1 inh-2 = NR0B1 (DAX1) inhibition; P51843; HEK293 Gal4-DAX1 luciferase reporter, luminescence; inhibition, % at 6.75 µM; 340,000 compounds, 0.99% hits; AID 504766;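 active means inhibition above the mean over all tested compounds plus 3 SD, cut at about 4.2% in these data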;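 further: inhibition shows as a rise in luminescence from relieved DAX1 repression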
LXR ag = activates human LXR-beta, counter-screen for hcDAF-12 agonists; activation, % at 6.8 µM; shares compounds with hcDAF12 agonist; HEK293 Gal4-LXR tk-luc reporter, luminescence, 24 h; normalized: DMSO 0%, positive control 100%; AID 743027; 3,400 tested, under 10 active;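 active means mean percent activation of the reporter above a cutoff set as the average over tested compounds plus their standard deviation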
Target sequence (P55055 whole entry, looked up, the tested form may be a part): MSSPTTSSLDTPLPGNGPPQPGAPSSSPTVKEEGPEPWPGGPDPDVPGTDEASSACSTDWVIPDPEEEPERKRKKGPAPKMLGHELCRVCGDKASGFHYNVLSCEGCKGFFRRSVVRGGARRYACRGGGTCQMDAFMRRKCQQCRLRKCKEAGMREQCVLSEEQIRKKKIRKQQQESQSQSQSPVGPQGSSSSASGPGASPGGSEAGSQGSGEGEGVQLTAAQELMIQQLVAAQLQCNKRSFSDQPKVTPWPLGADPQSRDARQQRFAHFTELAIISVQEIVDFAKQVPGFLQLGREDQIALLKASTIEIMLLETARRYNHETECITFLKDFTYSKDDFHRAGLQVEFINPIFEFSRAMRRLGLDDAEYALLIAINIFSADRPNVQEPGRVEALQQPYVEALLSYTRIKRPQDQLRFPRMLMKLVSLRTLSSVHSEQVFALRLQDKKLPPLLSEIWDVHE
hcDAF12 ag = hcDAF-12 agonism, confirmation assay. HEK293 hcDAF-12 lit1-tk-luc reporter, luminescence; % of Δ7-dafachronic acid response. 3,400 compounds, 61% hits. shares compounds with hcDAF12 agonist. activation, % at 6.8 µM;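 active means mean activation across triplicate tests above the threshold derived from the earlier primary screen, cut at about 5.5% in these data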
Of the large screens only hits and unclear results are named; the others gave an inactive call (follow-up assays come after a bar, where shown).

Clc1cccc(Nc2nc(-c3cccnc3)cs2)c1	ssDAF12 agonist 1.8, hgDAF12 agonist 11, hcDAF12 agonist 8.9, DAX1 inh-2 5.4 | LXR ag inactive | hcDAF12 ag 11
Cc1nc(NC(=O)c2cccnc2Cl)sc1C	hcDAF12 agonist 8.5 | LXR ag inactive | hcDAF12 ag inactive
S=C(NCCc1ccccc1)NC1CCC(NC(=S)NCCc2ccccc2)CC1 (stereo not given)	none
COC(=O)/C=C(\C)N=Nc1c(O)[nH]c2ccccc12	hcDAF12 agonist 7.3 | LXR ag inactive | hcDAF12 ag 6.8
CCOC(=O)C(NC(C)=O)(NS(=O)(=O)c1ccccc1)C(F)(F)F (stereo not given)	none
CCOCC(=O)N1CCc2ccccc21	none
Oc1c(Cl)cccc1C=Nc1cc(C(F)(F)F)ccc1N1CCCC1	none
COc1ccc(Cl)cc1C1=NOC2(CCC2)C(=O)N1Cc1ccc(NC(C)=O)cc1	hcDAF12 agonist 9.4 (no result: DAX1 inh-2) | LXR ag inactive | hcDAF12 ag inactive
C=CCNC(=O)c1cnn(-c2ccccc2)c1-c1ccccc1	none
CC(CCN1CCC(C(O)(c2ccccc2)c2ccccc2)CC1)Oc1ccc(OC(F)(F)F)cc1 (stereo not given)	hcDAF12 agonist 7.5 (no result: DAX1 inh-2) | LXR ag inactive | hcDAF12 ag inactive
CCOc1ccc(NC(=O)N2CCN(Cc3ccc4c(c3)OCO4)CC2)cc1	none
CCC(C)c1ccc(Nc2ncccc2C#N)cc1 (stereo not given)	hcDAF12 agonist 7.7 | LXR ag inactive | hcDAF12 ag 8.6
COc1ccc(OC)c(N(CC(=O)O)S(=O)(=O)c2ccc(OC)c(OC)c2)c1	none
COc1ccc(OCc2cc(C(=O)N3CCC(OC)CC3)no2)c2ccccc12	DAX1 inh-1 3.8, hcDAF12 agonist 7.8 | LXR ag inactive | hcDAF12 ag 6.4
CN(C)CCSc1nnc(-c2ccccc2)o1	none
COC(=O)C(NC=O)C(O)(Cc1ccccc1)C(F)(F)F (stereo not given)	hcDAF12 agonist 9.7 | LXR ag inactive | hcDAF12 ag inactive
Fc1ccc(NC(=S)Nc2cccnc2)cc1	none
O=C(NC(=S)Nc1ccc(CN2CCOCC2)cc1)c1ccco1	none
COC(=O)c1[nH]c2ccccc2c1NC(=O)Oc1ccccc1	hcDAF12 agonist 8.4 | LXR ag inactive | hcDAF12 ag 7.4
C/C(CC(=O)Nc1ccc(Cl)c(C(F)(F)F)c1)=N\NC(=O)c1cnccn1	none
O=C(Nc1ccc2c(c1)OCCO2)c1ccco1	none
COCCN(CCOC)Cc1cc(=O)oc2cc3c(cc12)CCC3	none
Cc1ccc(Cc2c(-c3ccccc3)nc3ccc(Br)cn23)cc1	none
O=C(N/N=C/c1cc([N+](=O)[O-])ccc1O)c1cc(-c2ccccc2)nc2ccccc12	none
O=C(Nc1ccc(Cl)cc1)OCc1cn(-c2ccc(Cl)cc2)nn1	none
c1ccc(N2CC3COc4ccccc4C3=N2)cc1 (stereo not given)	ssDAF12 agonist 2.8, DAX1 inh-1 3.9, hgDAF12 agonist 19.7, hcDAF12 agonist 16.1 | LXR ag inactive | hcDAF12 ag 13.7
CC1CN/C(=C\C(=O)c2ccccc2)C(=O)N1 (stereo not given)	none
CCc1ccc(OCC(=O)NC(C)(C)C)cc1	hcDAF12 agonist 11 | LXR ag inactive | hcDAF12 ag inactive
CC(=O)c1cc(O)c2ccccc2c1O	hcDAF12 agonist 10 | LXR ag inactive | hcDAF12 ag inactive
COc1ccc2nc(N=Nc3ccc(O)c4ccccc34)sc2c1	hcDAF12 agonist 11.9 | LXR ag inactive | hcDAF12 ag inactive
CCCC(=O)N/N=C1\CS(=O)(=O)N(C)c2ccsc21	none
Cc1cc2ccccn2c1C(=O)Nc1ccccc1	ssDAF12 agonist 1.0, hcDAF12 agonist 9.7 | LXR ag inactive | hcDAF12 ag 9.6
COCCCNC(=O)CCC(=O)NNc1nc2ccccc2c2nc(C)nn12	hcDAF12 agonist 7.2 | LXR ag inactive | hcDAF12 ag inactive
CN1C(=O)c2cccc3c(Br)ccc(c23)C1=O	none (no result: DAX1 inh-2)
CN1C(=O)CS(=O)c2ccc(C(=O)NC3CC3)cc21 (stereo not given)	none
CC[C@@]1(C(=O)OC)N[C@H](CN(C)C(=O)Nc2ccc(OC)cc2)[C@@H]2C(=O)N(C)C(=O)[C@@H]21	none
NC(=O)CSc1nc2sc(-c3ccccc3)cc2c(=O)n1N	none
Cc1nc(NC(=O)C2CC2)sc1C(=O)N1CCCCC1	none
COc1cc(CNc2ccc(N3CCCC3)cc2)ccc1OCc1ccccc1	hcDAF12 agonist 7.7 | LXR ag inactive | hcDAF12 ag 5.9
Cc1ccc(-c2cc(C(=O)n3cnc4ccccc43)c3ccccc3n2)cc1C	ssDAF12 agonist 1.5, hcDAF12 agonist 8.1 | LXR ag inactive | hcDAF12 ag inactive
O=C(Cc1ccccc1[N+](=O)[O-])NCc1ccc2c(c1)OCO2	ssDAF12 agonist 2.2, hgDAF12 agonist 12.0, hcDAF12 agonist 8.8 | LXR ag inactive | hcDAF12 ag 8.6
CCOC(=O)c1sc(NC(=O)c2ccc3nc[nH]c3c2)nc1C	none
CC1(C(=O)NS(=O)(=O)c2cccc(C#N)c2)CCN1C(=O)CCc1ccccc1 (stereo not given)	none (no result: DAX1 inh-2)
CC1CCc2nn(CC(=O)NCCCN3CCCCC3)cc2C1 (stereo not given)	none
Cc1c(-c2nc(-c3ccc(C(F)(F)F)cc3)no2)n(C)oc1=O	hcDAF12 agonist 9.5 (no result: DAX1 inh-2) | LXR ag inactive | hcDAF12 ag 7.9
Cc1ccc(NC(=O)c2c(Cl)n(C)c3ccccc23)cc1	ssDAF12 agonist 1.1, hcDAF12 agonist 7.0 | LXR ag inactive | hcDAF12 ag 11
COc1cc2nc(Nc3ccc(C)c(C)c3)nc(N)c2cc1OC	none
Cc1cc(-c2ccc(F)cc2)n2ncc(-c3ccccc3)c2n1	none (no result: DAX1 inh-2)
CCC(C)Nc1nc(-c2c[nH]c3ccccc23)cs1 (stereo not given)	hcDAF12 agonist 8.8 | LXR ag inactive | hcDAF12 ag inactive
COc1ccc(-n2c(SCC(=O)Nc3ccc(C(N)=O)cc3)nc3c([nH]c4ccccc43)c2=O)cc1OC	ssDAF12 agonist 0.9, hcDAF12 agonist 9.7 | LXR ag inactive | hcDAF12 ag 8.8
O=c1oc(-c2ccc([N+](=O)[O-])cc2)nc2ccccc12	none
Cc1ccccc1N=C1NN=C(c2ccccc2F)CS1	hgDAF12 agonist 13, hcDAF12 agonist 9.4 | LXR ag inactive | hcDAF12 ag 11
CN(C)c1ccc(/C=N/Nc2nncc3ccccc23)cc1	ssDAF12 agonist 1.4, hgDAF12 agonist 14.4, hcDAF12 agonist 8.0 | LXR ag inactive | hcDAF12 ag 11.3
O=C1C(=Cc2ccccc2[N+](=O)[O-])Cc2ccccc21	none
